ST2 IL33 inh: inhibitors of human ST2 (IL1RL1) binding to IL-33; AlphaLISA ST2-Fc/biotin-IL-33 interaction, 1 h; Q01638; inhibition, % for hits at 17 µM; hit rate 2.3% among 78,000; in the data active means inhibition above about 30%
Target sequence (Q01638 whole entry, looked up): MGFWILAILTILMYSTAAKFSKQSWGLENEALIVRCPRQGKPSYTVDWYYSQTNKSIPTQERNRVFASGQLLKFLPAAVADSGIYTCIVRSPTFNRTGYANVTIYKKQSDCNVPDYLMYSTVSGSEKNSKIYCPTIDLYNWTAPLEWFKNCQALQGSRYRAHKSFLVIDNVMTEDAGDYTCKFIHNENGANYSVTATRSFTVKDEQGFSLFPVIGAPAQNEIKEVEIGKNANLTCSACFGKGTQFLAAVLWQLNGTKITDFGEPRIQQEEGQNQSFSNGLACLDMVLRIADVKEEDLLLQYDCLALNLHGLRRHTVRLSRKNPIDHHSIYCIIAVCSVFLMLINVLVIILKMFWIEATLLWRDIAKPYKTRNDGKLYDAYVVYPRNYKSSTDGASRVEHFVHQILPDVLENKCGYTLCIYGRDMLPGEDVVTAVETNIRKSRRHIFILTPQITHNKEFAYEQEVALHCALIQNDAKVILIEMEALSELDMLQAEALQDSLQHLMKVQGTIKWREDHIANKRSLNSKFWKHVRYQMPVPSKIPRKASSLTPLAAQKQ
An asterisk follows results filed as active; i = inactive; ! = not active in a repeat. This excerpt belongs to a sample that is enriched for hits.

SMILES	ST2 IL33 inh
COCCn1c(CNS(=O)(=O)c2cccc([N+](=O)[O-])c2)nc2cccnc21	i
CCOc1c(Nc2ccc(C)cc2C)c(=O)c1=O	i
N=c1c2c3c(sc2ncn1Cc1ccccc1)CCCC3	i
CCc1cccc(NC2CC(=O)N(c3cccc(Cl)c3)C2=O)c1 (configuration not stated)	i
COc1ccc(Nc2ncnc3nc[nH]c23)cc1OC	i
CCOC(=O)C1C(=O)C=C(c2ccc(OC)c(OC)c2)CC1c1ccccc1C (configuration not stated)	i
O=C(COc1ccccc1[N+](=O)[O-])Nc1cc(Cl)c(Cl)cc1Cl	i
O=C(Nc1ccc([N+](=O)[O-])cc1Cl)c1cc(I)ccc1Cl	31%*
N#Cc1nc(COc2ccccc2Cl)oc1N1CCCCC1	65%*
COc1ccc(Cl)cc1C(=O)Nc1ccc(Nc2nc(C)cc(N(C)C)n2)cc1	33%*
Cc1ccc(S(=O)(=O)N2CCN(S(C)(=O)=O)C2c2ccccc2)cc1 (configuration not stated)	i
O=c1cc(-c2ccc(O)cc2)oc2c(C3OCC(O)C(O)C3O)c(O)c(C3OCC(O)C(O)C3O)c(O)c12 (configuration not stated)	i
CC(C)C(C(=O)NC1CCCCC1)N1C(=O)c2ccccc2C1=O (configuration not stated)	i
COc1cc(NC(=O)NC[C@H]2O[C@@H](CO)[C@@H](O)[C@H]2N2CCN(C)CC2)cc(OC)c1	i
CCOC(=O)c1cnc(SCc2ccccc2Cl)nc1N	i
COc1ccc(-c2nnc(Nc3cccc(O)c3)c3ccccc23)cc1	i
Cc1ccc(Nc2cc(C)nc(N3CCN(S(=O)(=O)c4cc(C(C)C)ccc4C)CC3)n2)cc1	30%*
CC(C)(C)C(=O)/C=C(\N)C(Cl)(Cl)Cl	i
CCN1CCN(CCCNC(=O)c2cccn2-c2nnc(N3CCCCC3)s2)CC1	i
COc1ccc(N2CCN(C(=O)c3cc([N+](=O)[O-])ccc3N3CCCC3)CC2)cc1	i
COc1ccc2oc(C(=O)c3ccccc3)c(N)c2c1	35%*
O=C(NC1CC1)c1cc2n(n1)CCN(C(=O)CSc1ccccn1)C2	i
CCOC(=O)c1ccc(NS(=O)(=O)c2ccc3c4c(cccc24)C(=O)N3)cc1	i
O=[N+]([O-])c1ccccc1CN1CCN(Cc2ccccn2)CC1	i
CSc1ccc(-c2cc(C(=O)O)c3ccccc3n2)cc1	i
SMILES	ST2 IL33 inh
CN1CCN([C@@H]2[C@H](O)[C@H](CO)O[C@@H]2CNC(=O)c2cccc(F)c2)CC1	32%*
CN(Cc1ccccc1)C(=O)c1ccc2c(c1)ncn2C1CCCC1	i
CCOc1ccc(/C=C2\SC(=O)N(CC(=O)N3CCOCC3)C2=O)cc1OCC	i
COc1ccc(CC(=O)N2N=C(C)CC2(O)c2cccnc2)cc1 (configuration not stated)	i
O=c1oc(-c2cc([N+](=O)[O-])ccc2Cl)nc2ccc(I)cc12	i
Cc1c(C(=O)N2CCC(C#N)CC2)sc2ncnc(N3CCN(c4ccccc4)CC3)c12	i
Cc1ccc(-c2nc3ccc(Br)cn3c2Nc2ccc3c(c2)OCO3)o1	i
O=C(Nc1nc2ccccc2s1)c1cccc2ccccc12	i
CCN(CC)c1cc(C)c2cc(NC(=O)Cn3nc(C(F)(F)F)cc3C)ccc2n1	i
Cc1cc(N2CCCC2)nc(N2CCN(S(=O)(=O)c3ccc(F)cc3)CC2)n1	i
CN(C)Cc1ccccc1-c1ccc2n(c1=O)C[C@H]1C[C@@H]2CN(S(=O)(=O)c2ccc(F)cc2)C1	i
Cc1cccc(Cn2c(CNS(=O)(=O)c3ccccc3Cl)nc3cccnc32)c1	i
COc1cc(-n2c(=O)c3ccccc3n(CC(=O)NC3CCCC3)c2=O)cc(OC)c1OC	i
Oc1c(C=NCc2ccc(Cl)cc2Cl)[nH]c2ccc(Br)c(Cl)c12	i
CCOC(=O)c1ccc2[nH]cc(C(=O)c3ccccc3)c(=O)c2c1	i
CN(C)CCNC(=O)CSc1cc(=O)n(C)c2ccccc12	i
CCCCn1c(SCC(C)=O)nc2c1c(=O)[nH]c(=O)n2C	i
Cc1ccc(N=Cc2cc(C)cc([N+](=O)[O-])c2O)c(Cl)c1	30%*
COc1ccccc1OC1CN(C2CCN(C(=O)c3ccccc3)CC2)C1	i
COc1ccc(-c2cc(C(=O)N(C)C3CCCN(CCc4ccccc4)C3)[nH]n2)cc1 (configuration not stated)	i
NC(=O)c1c(NC(=O)COc2ccccc2Cl)sc2c1CCC2	i
COc1ccc(-c2csc(/C(C#N)=C/c3ccccc3OC)n2)cc1	40%*
OCCCCC1OC2CCCCC2C2=CCCCC21 (configuration not stated)	i
CCN(CC)CCNC(=O)CN1C(=O)/C(=C\c2ccc(C(F)(F)F)cc2)Sc2ccccc21	37%*
Cc1ccccc1C(=O)Nc1ccnn1C1CCN(C(=O)CCc2c(C)noc2C)CC1	i
SMILES	ST2 IL33 inh
O=C1C=C(c2ccccc2)C[C@H](c2cccs2)[C@H]1n1nnc([N+](=O)[O-])n1	33%*
O=C(c1ccc(C2CCCO2)s1)N1C[C@@H]2[C@H](C1)[C@H]1CC[C@@H]2O1 (some centres not stated)	i
Cc1ccnc(Nc2nc(-c3ccccc3)cs2)c1	i
CCC(C)OC(=O)C1=C(C)NC2=C(C(=O)C(C(=O)OC)C(C)C2)C1c1ccc(C)o1 (configuration not stated)	i
Cc1ccc(S(=O)(=O)N2CCN(c3nc(-c4cccs4)cs3)CC2)cc1	32%*
COc1ccc(OCc2nc(C#N)c(NCCN3CCOCC3)o2)cc1	i
CC1(C)CC(c2[nH]cnc2-c2ccccc2)CCO1 (configuration not stated)	i
COc1ccccc1CN1C[C@@H]2C[C@@H](c3cnn(-c4ccccc4F)c3)N3CCC[C@@]23C1=O	i
Cc1ccc(C2=N/C(=C\c3ccccc3)C(=O)O2)cc1[N+](=O)[O-]	i
C=CCOC(=O)C1=C(C)N=C2SCCC(=O)N2C1c1ccc(F)cc1 (configuration not stated)	i
CCc1c(C)c(C#N)c2nc3ccccc3n2c1NCCOC	i
O=C(Cn1c2ccccc2c2nc3ccccc3nc21)NCCO	i
O=[N+]([O-])c1ccccc1S(=O)(=O)Nc1ccc(Cl)c(Cl)c1	i
COc1ccc(-c2noc([C@@H]3C[C@H](NC(=O)CCC(=O)O)CN3C)n2)cc1	30%*
CCCCNC(=O)CSCc1nc(-c2ccc(SC)cc2)oc1C	i
Clc1cccc(CN2CCCCCC2)c1	i
O=C(C[C@@H]1CCNC[C@@H]1Cc1cc(-c2ccccc2)on1)N1CCN(c2ccc(F)cc2)CC1	i
Cc1cccn2c(=O)c(C=NCCO)c(NCc3ccccc3)nc12	i
COCC1(C(=O)NC2CC(=O)N(CCc3ccc(F)cc3)C2)CCC1 (configuration not stated)	i
CCn1cnc2cc(NCc3ccc(OC)c(OC)c3)ccc21	i
COc1ccccc1C1CC(=O)N2CN(c3ccccc3)CSC2=C1C#N (configuration not stated)	i
NS(=O)(=O)c1cccc(NC(=O)c2ccc(OCc3ccccc3)cc2)c1	i
CCC(=O)Nc1c(C)ccc2nsnc12	i

From PubChem BioAssay
